The values below come from the supplement of paper PMC9117331.

Common to all, as to conditions: 0.5 µM; time after treatment 48 h; PC9 signalome
Test [1] concerns PC9. As to the kind of experiment: AKT reporter activity score (signed KS statistic vs DMSO) (signed KS statistic (-1 to 1)); higher = stronger activation of the pathway reporter relative to DMSO.
Test [2] concerns PC9. As to the kind of experiment: RAR reporter activity score (signed KS statistic vs DMSO) (signed KS statistic (-1 to 1)); higher = stronger activation of the pathway reporter relative to DMSO.
In test [3] the test system is PC9. The experiment in a line: PKA reporter activity score (signed KS statistic vs DMSO) (signed KS statistic (-1 to 1)); higher = stronger activation of the pathway reporter relative to DMSO.
Test [4] concerns PC9. As to the kind of experiment: p38 reporter activity score (signed KS statistic vs DMSO) (signed KS statistic (-1 to 1)); higher = stronger activation of the pathway reporter relative to DMSO.
The subject of test [5] is PC9. The experiment in a line: HIF reporter activity score (signed KS statistic vs DMSO) (signed KS statistic (-1 to 1)); higher = stronger activation of the pathway reporter relative to DMSO.
The test system of test [6] is PC9. As to the kind of experiment: ERK reporter activity score (signed KS statistic vs DMSO) (signed KS statistic (-1 to 1)); higher = stronger activation of the pathway reporter relative to DMSO.
The subject of test [7] is PC9. As to the kind of experiment: JNK reporter activity score (signed KS statistic vs DMSO) (signed KS statistic (-1 to 1)); higher = stronger activation of the pathway reporter relative to DMSO.
Test [8] has as its system PC9. The experiment in a line: WNT reporter activity score (signed KS statistic vs DMSO) (signed KS statistic (-1 to 1)); higher = stronger activation of the pathway reporter relative to DMSO.
Test [9] concerns PC9. The experiment in a line: NFkB reporter activity score (signed KS statistic vs DMSO) (signed KS statistic (-1 to 1)); higher = stronger activation of the pathway reporter relative to DMSO.
Test [10] deals with PC9. As to the kind of experiment: YAP/TAZ reporter activity score (signed KS statistic vs DMSO) (signed KS statistic (-1 to 1)); higher = stronger activation of the pathway reporter relative to DMSO.
For test [11], the system named is PC9. The experiment in a line: PKC reporter activity score (signed KS statistic vs DMSO) (signed KS statistic (-1 to 1)); higher = stronger activation of the pathway reporter relative to DMSO.

With `CCN1CCN(Cc2ccc(-c3cc4c(N[C@H](C)c5ccccc5)ncnc4[nH]3)cc2)CC1`, in the test with PC9 [1], the “AKT reporter activity score” value is -0.376. In addition, in the test with PC9 [2], the “RAR reporter activity score” value was found to be 0.505. In addition, the “PKA reporter activity score” value in the test with PC9 [3] is -0.379. The “p38 reporter activity score” value in the test with PC9 [4] was -0.36. Also, in the test with PC9 [5], the “HIF reporter activity score” value turned out to be 0.189. In addition, the “ERK reporter activity score” value in the test on PC9 [6] was -0.726. In addition, the “JNK reporter activity score” value in the test on PC9 [7] was determined as 0.193. In the test on PC9 [8], the “WNT reporter activity score” value is 0.184. Moreover, the “NFkB reporter activity score” value in the test on PC9 [9] stood at 0.161. In the test on PC9 [10], the “YAP/TAZ reporter activity score” value worked out at 0.381.
For `CO[C@H]1C[C@@H]2CC[C@@H](C)[C@@](O)(O2)C(=O)C(=O)N2CCCC[C@H]2C(=O)O[C@H]([C@H](C)C[C@@H]2CC[C@@H](OP(C)(C)=O)[C@H](OC)C2)CC(=O)[C@H](C)/C=C(\C)[C@@H](O)[C@@H](OC)C(=O)[C@H](C)C[C@H](C)/C=C/C=C/C=C/1C` [Deforolimus (MK-8669)], the “AKT reporter activity score” value with PC9 [1] was 0.241. In addition, the “RAR reporter activity score” value in the test with PC9 [2] was -0.292. The “PKC reporter activity score” value in the test with PC9 [11] was -0.044. For the same compound, in the test on PC9 [3], the “PKA reporter activity score” value came out at 0.262. The “p38 reporter activity score” value in the test with PC9 [4] was found to be 0.178. The “HIF reporter activity score” value with PC9 [5] is -0.232. In the test on PC9 [6], the “ERK reporter activity score” value came to 0.0405. Also, in the test with PC9 [7], the “JNK reporter activity score” value is -0.0745. Moreover, the “WNT reporter activity score” value with PC9 [8] was 0.0613. The “NFkB reporter activity score” value in the test with PC9 [9] came to 0.151. Besides, the “YAP/TAZ reporter activity score” value in the test on PC9 [10] is 0.142.
As to `Cc1[nH]nc2ccc(-c3cncc(OC[C@@H](N)Cc4ccccc4)c3)cc12`, in the test on PC9 [1], the “AKT reporter activity score” value is -0.173. The “RAR reporter activity score” value with PC9 [2] was -0.385. The “PKC reporter activity score” value with PC9 [11] was -0.0808. For the same compound, in the test with PC9 [3], the “PKA reporter activity score” value was -0.173. Moreover, in the test on PC9 [4], the “p38 reporter activity score” value worked out at 0.056. Moreover, the “HIF reporter activity score” value in the test on PC9 [5] was -0.128. Moreover, the “ERK reporter activity score” value with PC9 [6] was -0.166. The “JNK reporter activity score” value in the test with PC9 [7] was 0.272. In addition, the “WNT reporter activity score” value in the test on PC9 [8] stood at 0.113. The “YAP/TAZ reporter activity score” value in the test with PC9 [10] is -0.247.
In the case of `C=CC(=O)Nc1cccc(Oc2nc(Nc3ccc(N4CCN(C)CC4)cc3)ncc2Cl)c1`, the “RAR reporter activity score” value in the test on PC9 [2] turned out to be 0.418. The “PKC reporter activity score” value with PC9 [11] was found to be 0.125. Besides, the “p38 reporter activity score” value in the test on PC9 [4] was -0.271. In addition, the “HIF reporter activity score” value in the test with PC9 [5] is 0.164. Further, the “ERK reporter activity score” value in the test on PC9 [6] is -0.662. Besides, the “JNK reporter activity score” value with PC9 [7] came out at 0.152. The “WNT reporter activity score” value in the test with PC9 [8] stood at 0.124. Further, the “NFkB reporter activity score” value in the test with PC9 [9] was found to be 0.166. In the test with PC9 [10], the “YAP/TAZ reporter activity score” value was 0.333.
For the compound `C=CC(=O)N1CCC[C@@H](n2nc(-c3ccc(Oc4ccccc4)cc3)c3c(N)ncnc32)C1`, the “AKT reporter activity score” value with PC9 [1] is -0.461. In the test with PC9 [2], the “RAR reporter activity score” value amounted to 0.562. The “p38 reporter activity score” value in the test on PC9 [4] is -0.409. In addition, the “HIF reporter activity score” value in the test with PC9 [5] was found to be 0.169. In the test with PC9 [6], the “ERK reporter activity score” value is -0.667. Also, the “JNK reporter activity score” value in the test with PC9 [7] was -0.17. The “WNT reporter activity score” value in the test with PC9 [8] is 0.283. Further, in the test on PC9 [10], the “YAP/TAZ reporter activity score” value is 0.322.
In the case of `CN(C)C/C=C/C(=O)Nc1cc2c(Nc3ccc(F)c(Cl)c3)ncnc2cc1O[C@H]1CCOC1` [Afatinib (BIBW2992)], the “AKT reporter activity score” value with PC9 [1] is -0.37. For the same compound, the “PKC reporter activity score” value in the test with PC9 [11] amounted to 0.191. The “p38 reporter activity score” value in the test on PC9 [4] came to 0.229. Also, the “HIF reporter activity score” value with PC9 [5] was 0.0949. For the same compound, in the test with PC9 [6], the “ERK reporter activity score” value is -0.615. In addition, in the test on PC9 [7], the “JNK reporter activity score” value worked out at 0.173. In addition, the “WNT reporter activity score” value in the test with PC9 [8] was determined as 0.34. Also, in the test on PC9 [9], the “NFkB reporter activity score” value amounted to 0.208. The “YAP/TAZ reporter activity score” value with PC9 [10] came out at 0.397.
Consider `C[C@@H](Oc1cc(-n2cnc3ccc(CN4CCN(C)CC4)cc32)sc1C(N)=O)c1ccccc1C(F)(F)F`, for which the “AKT reporter activity score” value in the test on PC9 [1] is -0.183. Also, the “RAR reporter activity score” value in the test with PC9 [2] was 0.399. The “PKA reporter activity score” value in the test on PC9 [3] is 0.141. Moreover, the “p38 reporter activity score” value in the test on PC9 [4] was 0.183. Also, in the test on PC9 [5], the “HIF reporter activity score” value turned out to be 0.347. In addition, the “ERK reporter activity score” value in the test with PC9 [6] is -0.139. For the same compound, in the test with PC9 [7], the “JNK reporter activity score” value is 0.0494. Further, in the test with PC9 [8], the “WNT reporter activity score” value worked out at 0.141. The “NFkB reporter activity score” value in the test with PC9 [9] is 0.0742.
